From PubChem BioAssay
Sampled rows, rich in hits. Any-hit rate of the full collection: about 18%.
VDR inhibitor = Inhibitors of the vitamin D receptor (VDR): qHTS; VDR-SRC2-3 peptide fluorescence polarization, 2 h; Potency, µM, for inactives: max response, negative = inhibition, usual class: inhibitors; actives 0.93% (n = 400,000)
Target sequence (P11473 whole entry, looked up): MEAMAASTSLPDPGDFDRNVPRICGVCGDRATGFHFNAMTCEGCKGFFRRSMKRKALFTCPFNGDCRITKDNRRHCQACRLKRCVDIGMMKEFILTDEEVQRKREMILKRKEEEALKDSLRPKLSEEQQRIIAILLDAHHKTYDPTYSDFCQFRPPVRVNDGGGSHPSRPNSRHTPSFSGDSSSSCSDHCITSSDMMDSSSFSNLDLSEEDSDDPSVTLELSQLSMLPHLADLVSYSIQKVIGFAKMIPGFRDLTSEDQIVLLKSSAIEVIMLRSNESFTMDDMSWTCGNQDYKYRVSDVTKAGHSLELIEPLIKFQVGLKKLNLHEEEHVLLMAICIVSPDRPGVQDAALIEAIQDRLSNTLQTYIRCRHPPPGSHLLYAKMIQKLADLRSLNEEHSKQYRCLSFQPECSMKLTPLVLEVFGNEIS
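Fluorescence polarization assay of small-molecule disruption of VDR binding to coregulator peptide SRC2-3. Compounds and controls pin-transferred, then read after 2 h incubation at ambient room temperature.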
PLK1 PBD block = qHTS for Inhibitors of PLK1-PDB (polo-like kinase 1 - polo-box domain): Primary Screen. Plk1 PBD binding of FITC phosphopeptide, fluorescence polarization. Potency, µM, inactives show max response, negative = inhibition, hits mostly inhibitors. actives 2.8% (n = 360,000). AID 720504, 2013; also: series mostly up to about 57 µM; nearly all actives have a fitted effect of over 65% in size
GCN5L2 inh = qHTS Assay for Inhibitors of GCN5L2; Histone acetyltransferase KAT2A (Homo sapiens), Q92830; GCN5L2 HAT assay, ThioGlo1 CoA-SH fluorescence; Potency, µM (doses to about 58.9 µM), for the others: top-dose activity change, negative = inhibition, actives largely listed as inhibitors; actives 0.21% (n = 390,000); AID 504327, 2011
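Enzyme at 20nM final was mixed with library compounds for 15 min at room temperature. Peptide H3(1-25) at 75uM, acetyl-CoA at 70uM and ThioGlo1 at 50uM were then added. Plates were read immediately and after 20 min (Ex340nm/Em540nm).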
DT40 TDP1 no CPT = qHTS for Inhibitors of human tyrosyl-DNA phosphodiesterase 1 (TDP1): qHTS in cells in absence of CPT; Potency, µM (series often up to 46.2 µM), for the others: at the top dose activity change, negative = growth inhibition, actives largely listed as inhibitors; DT40 Tdp1-/- hTDP1 cells, no CPT, ATP luminescence, 48 h; actives 15% (n = 420,000); also: nearly all actives have a fitted effect of over 55% in size
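Camptothecin absent (DMSO only). Human TDP1-complemented DT40 knockout cells, 400 cells/well, 37 °C for minimum 48 hr; ATP measured via CellTiter-Glo, 30 min dark incubation, luminescence.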
TDP1 inh = qHTS Assay for Inhibitors of Tyrosyl-DNA Phosphodiesterase (TDP1). Tyrosyl-DNA phosphodiesterase 1 (Homo sapiens), Q9NUW8. recombinant TDP1, AlphaScreen DNA substrate cleavage. Potency, µM (titrated, usually from 130 µM), inactives show at the top dose activity change, negative = inhibition, hits mostly inhibitors. actives 0.28% (n = 350,000); also: nearly all actives have a fitted effect of over 40% in size
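Enzyme-compound mixtures sat 15 min at room temperature, followed by a 5 min reaction with 15 nM final substrate and 10 min with AlphaScreen beads. Recombinant human Tdp1 was used at 1 nM final.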
TDP1 cell CPT = qHTS for Inhibitors of human tyrosyl-DNA phosphodiesterase 1 (TDP1): qHTS in cells in presence of CPT; actives 12% (n = 420,000); AID 686979, 2013; Potency, µM (top dose mostly 46.2 µM), for inactives: at the highest dose activity change, negative = growth inhibition, hits mostly inhibitors; chicken DT40 Tdp1-/-;hTDP1 cells + 20 nM CPT, ATP luminescence, 48 h; also: nearly all actives have a fitted effect of over 55% in size
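Chicken DT40 Tdp1-/- cells complemented with human TDP1, 400 cells/well, exposed to compounds plus 20 nM camptothecin for at least 48 h at 37 C; viability read as ATP content by CellTiter-Glo luminescence.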
* hit, by the source's call; [ ] = another dose, or the depositor's remark. Calls follow the shape of the dose curve; as a rule, active = well fitted curve in the direction sought with a large enough effect; inconclusive = small, poorly fitted or top-dose-only effect, or another doubt; inactive = no such curve, though single readings can be large; an effect the other way counts as inactive or inconclusive. % is scaled to controls: 0 for no effect and ±100 for the full control effect; potency is read from the fitted curve at half-maximal effect.

Screening Fc1ccccc1C(c1nnnn1C1CCCC1)N1CCN(Cc2ccccc2)CC1 (stereo not drawn) returned VDR inhibitor -1%, PLK1 PBD block -12%, GCN5L2 inh -3%, DT40 TDP1 no CPT 12µM*, TDP1 inh 2% and TDP1 cell CPT 21µM*.
For COC(=O)c1ccc(NC(=O)c2ccccc2NS(C)(=O)=O)cc1 the results were VDR inhibitor 7%, PLK1 PBD block 0%, GCN5L2 inh -6%, DT40 TDP1 no CPT inconclusive, TDP1 inh 6% and TDP1 cell CPT inconclusive.
Screening COc1ccc(Cl)cc1C(=O)Nc1ccc(Br)c(C)n1 returned VDR inhibitor -15%, PLK1 PBD block 24µM*, GCN5L2 inh 2%, DT40 TDP1 no CPT inconclusive, TDP1 inh 0% and TDP1 cell CPT inconclusive.
COC(=O)C/C=C/C(C)C(OC)c1ccccc1Br (stereo not drawn) was read as TDP1 inh 4%[21 µM].
O=C(CN1CCN(S(=O)(=O)c2ccccc2)CC1)Nc1ccnn1C1CCCC1 was read as VDR inhibitor 2%, PLK1 PBD block 1%, GCN5L2 inh 2%, DT40 TDP1 no CPT inconclusive, TDP1 inh -2%[56.1 µM] and TDP1 cell CPT -28%.
For O=C1c2oc3ccc(Cl)cc3c(=O)c2C(c2cccc(Br)c2)N1CCO (stereo not drawn) the results were VDR inhibitor 8%, PLK1 PBD block inconclusive, GCN5L2 inh 2%, DT40 TDP1 no CPT inconclusive, TDP1 inh 3% and TDP1 cell CPT 26µM*.
Cc1ccc(Cl)cc1N1CCN(C(=O)COc2ccc(S(=O)(=O)NC(C)C)cc2)CC1 was read as VDR inhibitor -12%, PLK1 PBD block -18%, GCN5L2 inh -12%, DT40 TDP1 no CPT 18µM*, TDP1 inh 4% and TDP1 cell CPT 13µM*.
For CC(=O)Nc1ccn(C2CC3OCC(NC(=O)C(Cc4ccccc4)NC(=O)OC(C)(C)C)C3O2)c(=O)n1 (stereo not drawn) the results were VDR inhibitor -14% and TDP1 inh -1%.
Screening COc1cccc(-c2nccc(NCCc3c[nH]c4ccc(OC)cc34)n2)c1 returned VDR inhibitor 0%, GCN5L2 inh inconclusive, DT40 TDP1 no CPT inconclusive and TDP1 cell CPT 13µM*.
`COc1ccc(CN2CC[C@H]3C=CC[C@@H](C(=O)Nc4ccc(Cl)c(C(F)(F)F)c4)[C@H]3C2=O)cc1OC` gave VDR inhibitor -2%, PLK1 PBD block 1%, DT40 TDP1 no CPT 11µM* and TDP1 cell CPT inconclusive.
Screening Cc1noc(C)c1-c1nccc(NCCN2CCOCC2)n1 returned VDR inhibitor -6%, GCN5L2 inh -2%, DT40 TDP1 no CPT inconclusive and TDP1 cell CPT inconclusive.
`FC(F)(F)c1ccccc1-n1c(CN2CCCCC2)n[nH]c1=S` gave VDR inhibitor 9%, PLK1 PBD block inconclusive, GCN5L2 inh -4%, DT40 TDP1 no CPT -19%, TDP1 inh -4% and TDP1 cell CPT 0%.
Screening CS(=O)(=O)N(CCC(=O)O)Cc1ccccc1 returned VDR inhibitor -12%, PLK1 PBD block -9%, GCN5L2 inh -3%, DT40 TDP1 no CPT -11%, TDP1 inh 4% and TDP1 cell CPT -5%.
`CCOC(=O)N1CCN(C(=O)c2ccc(Oc3ccc([N+](=O)[O-])cc3)cc2)CC1` gave VDR inhibitor 4%, PLK1 PBD block -11%, GCN5L2 inh 0%, DT40 TDP1 no CPT 23µM*, TDP1 inh 3% and TDP1 cell CPT 16µM*.
For CC(C)NC[C@H](O)COc1cccc2ccccc12 the results were VDR inhibitor 8%, PLK1 PBD block -6%, GCN5L2 inh -4%, DT40 TDP1 no CPT inconclusive, TDP1 inh 5% and TDP1 cell CPT inconclusive.
`COc1ccc(CSc2ccc(S(=O)(=O)N3CCCC3)cn2)cc1F` gave PLK1 PBD block -2%, DT40 TDP1 no CPT 16µM* and TDP1 cell CPT 23µM*.
Screening NC(=O)COC(=O)c1c2c(nc3ccccc13)CCCCC2 returned VDR inhibitor -18%, PLK1 PBD block -6%, GCN5L2 inh -5%, DT40 TDP1 no CPT 0%, TDP1 inh 3% and TDP1 cell CPT -5%.
`O=[N+]([O-])c1cc2c(c(CSc3nnnn3-c3ccc(O)cc3)c1)OCOC2` gave VDR inhibitor 1%, PLK1 PBD block -4%, GCN5L2 inh -7%, DT40 TDP1 no CPT 23µM*, TDP1 inh 8% and TDP1 cell CPT 21µM*.
c1ccc(CN2CCN(c3nc4ccccc4c4ccccc34)CC2)cc1 was read as VDR inhibitor -1%, PLK1 PBD block -2%, GCN5L2 inh -6%, DT40 TDP1 no CPT inconclusive, TDP1 inh 1% and TDP1 cell CPT 21µM*.
Screening CCOc1ccc(Cl)cc1C1=CC(=O)C[C@H](c2ccc(OC)cc2)C1 returned VDR inhibitor 10%, PLK1 PBD block -1%, GCN5L2 inh -9%, DT40 TDP1 no CPT 4.1µM*, TDP1 inh -7% and TDP1 cell CPT 2.9µM*.
`Fc1ccc(-c2csc3ncnc(N4CCN(c5ccccc5)CC4)c23)cc1` gave VDR inhibitor 41%, PLK1 PBD block -14%, GCN5L2 inh -18%, DT40 TDP1 no CPT inconclusive, TDP1 inh -2% and TDP1 cell CPT inconclusive.
Screening CCOC(=O)c1cc(-c2ccc(OC)cc2OC)nn1-c1ccc(C(=O)O)cc1 returned VDR inhibitor inconclusive, PLK1 PBD block -6%, GCN5L2 inh 1%, DT40 TDP1 no CPT -19%, TDP1 inh -2% and TDP1 cell CPT -3%.
`Clc1ccccc1-c1nc(-c2ccccc2)n[nH]1` gave VDR inhibitor 1%, PLK1 PBD block -5%, GCN5L2 inh 24%, DT40 TDP1 no CPT inconclusive, TDP1 inh 0% and TDP1 cell CPT inconclusive.
`CC[C@@]1(c2ccccc2C)C(=O)N(C(=O)OC)N1C(=O)OC` gave VDR inhibitor inconclusive, PLK1 PBD block 11µM*, GCN5L2 inh -3%, DT40 TDP1 no CPT inconclusive and TDP1 cell CPT 13µM*.
`CN(C)c1ccc(CNC(=O)c2ccc3nc(Cc4ccccc4)oc3c2)cc1` gave VDR inhibitor 3%, GCN5L2 inh 19%, DT40 TDP1 no CPT 21µM*, TDP1 inh 10% and TDP1 cell CPT inconclusive.
